# Data: PubChem BioAssay
# The source made the active and inactive calls. Unless noted, how the calls were made is not given here.
# Legend:
# [1] = compounds binding Alexa647 anti-His antibody – biochemical, small-molecule microarray, 635 nm fluorescence, artefact control for SMM control protein annotation, primary screen (AID 1128); conditions: higher = more signal;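 further: score merges feature fluorescence with signal-to-noise for each printed compound spot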
# [2] = system: Human papillomavirus type 1a E7 protein (residues 1-88); assay: HPV1a E7 small-molecule binders, primary screen, biochemical, small-molecule microarray, residues 1-88, 635 nm (AID 1129); conditions: small-molecule microarray binding, fluorescence 635 nm; higher = more signal
# [3] = target: Focal adhesion kinase 1 (Homo sapiens) (UniProt Q05397); assay: PTK2 protein binding on printed compound slides – biochemical, small-molecule microarray, 635/667 nm fluorescence, BSA, DTT, primary screen (AID 1130); conditions: 635 nm fluorescence, higher = more signal;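 further: composite of spot emission at 667 nm and signal to noise over triplicate slides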
# [4] = system: Fibrinogen (Alexa647-labelled); assay: Alexa647-fibrinogen binding to printed small molecules – biochemical, small-molecule microarray, 635/667 nm fluorescence, artefact control for SMM control-protein annotation, profiling panel (AID 1131); conditions: fibrinogen-A647 binding fluorescence, higher = more signal;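 further: z-score merges 667 nm fluorescence with per-spot signal-to-noise over triplicate slides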
# [5] = target: Follistatin (Homo sapiens) (UniProt P19883); assay: FST protein binding to printed compounds – biochemical, small-molecule microarray, 635/667 nm fluorescence, primary screen (AID 1132); conditions: 635 nm fluorescence, higher = more signal
# [6] = target: Fibroblast growth factor 2 (Homo sapiens) (UniProt P09038); assay: basic fibroblast growth factor binding to printed compounds – biochemical, small-molecule microarray, 635/667 nm fluorescence, primary screen (AID 1133); conditions: FGF2, fluorescence 635/667, higher = more signal
# [7] = JC-1 mitochondrial potential readout, lung cancer cells – cell-based, A549, JC-1 fluorescence, basal, 24 h, 100 nL, profiling panel (AID 1138); conditions: higher = more signal;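 further: A549 lung adenocarcinoma cells under basal conditions with no added stimulus; test concentration not given here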
# Lefty1 = Lefty1 protein binding to printed compounds – biochemical, small-molecule microarray, 635/667 nm fluorescence, primary screen (AID 1139); conditions: fluorescence 635/667, higher = more signal
# [8] = system: wheat germ agglutinin (Triticum aestivum), Alexa647-labelled; assay: Alexa647-WGA lectin binding to printed small molecules – biochemical, small-molecule microarray, 635/667 nm fluorescence, artefact control for SMM control-protein annotation, profiling panel (AID 1140); conditions: WGA-A647 binding, 635 nm fluorescence, higher = more signal;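 further: score merges 667 nm feature emission with signal to noise over triplicate slides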
# [9] = target: Luciferin 4-monooxygenase (Photinus pyralis) (UniProt P08659); assay: inhibition of purified Photinus pyralis luciferase – biochemical, luminescence, purified enzyme, 2006 set, primary screen (AID 1141); conditions: purified firefly luciferase, SteadyGlo luminescence, 30 min; higher = more signal, called active from +8 up or from −8 down;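 further: cell-free assay with purified firefly luciferase at 100 ng per well in PBS; test concentration not given here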
# [10] = system: Wnt5a (protein binding on small-molecule microarray); assay: small molecules binding Wnt5a protein – biophysical, small-molecule microarray, 635/667 nm fluorescence, primary screen (AID 1142); conditions: 635 nm fluorescence, higher = more signal;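 further: fluorescence read at 667 nm with signal to noise per printed feature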
# [11] = ATP-based viability of Huh7 replicon cells – cell-based, CellTiter-Glo luminescence, basal, 48 h, cytotoxicity control for HCV replication inhibitor project, primary screen (AID 1143); conditions: higher = more signal, called active from +8 up or from −8 down;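 further: Huh7 hepatoma cells carrying a hepatitis C replication reporter with no stimulus; test concentration not given here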
# [12] = Pseudomonas biofilm growth suppression – PAO1 strain, BacTiter-Glo luminescence, LB-PBS, primary screen (AID 1144); conditions: P. aeruginosa PAO1 biofilm, 12 h, higher = more signal
# [13] = basal CRE-LacZ reporter activity in PC12 – cell-based, unstimulated, primary screen (AID 1145); conditions: no forskolin, luminescence, 4.5 h, higher = more signal, called active from +8 up or from −8 down
# [14] = forskolin-driven CRE-LacZ activity in PC12 – cell-based, CRE-LacZ reporter, forskolin-stimulated, primary screen (AID 1146); conditions: luminescence, 4.5 h, higher = more signal, called active from +8 up or from −8 down;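 further: PC12 cells with 6xCRE LacZ reporter stimulated by forskolin 10 µM; beta-galactosidase reporter signal reflecting CREB driven transcription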
# [15] = target: Streptavidin (Streptomyces avidinii) (UniProt P22629); assay: compounds binding control protein streptavidin – biophysical, small-molecule microarray, 635/667 nm fluorescence, artefact control for SMM compound annotation, primary screen (AID 1147); conditions: higher = more signal;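 further: signal reflects streptavidin binding to arrayed compounds as a control protein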
# [16] = probe aInhba binding on compound microarray – biochemical, small-molecule microarray, 635/667 nm fluorescence, primary screen (AID 1148); conditions: higher = more signal;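 further: score merges 667nm spot fluorescence with signal-to-noise for antibody binding to printed compounds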
# Torsin-1A (Homo sapiens) [17] = target: Torsin-1A (Homo sapiens) (UniProt O14656); assay: TOR1A wild-type binding on microarray – cell lysate, small-molecule microarray, lysate, 635/667 nm, primary screen (AID 1149); conditions: COS7 hTOR1A-WT lysate, 635 nm fluorescence, higher = more signal
# Torsin-1A (Homo sapiens) [18] = target: Torsin-1A (Homo sapiens) (UniProt O14656); assay: torsin A mutant lysate binding on microarrays – cell lysate, small-molecule microarray, COS7 lysate, 635/667 nm fluorescence, primary screen (AID 1150); conditions: COS7 hTOR1A mutant lysate, 635 nm fluorescence, higher = more signal;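 further: score pools 667 nm emission and signal to noise measuring lysate protein binding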
# [19] = system: Sonic hedgehog protein (Shh); assay: Sonic hedgehog microarray binding compounds – biochemical, small-molecule microarray, 635/667 nm fluorescence, primary screen (AID 1151); conditions: 635 nm fluorescence, higher = more signal;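 further: Shh protein binding to compounds spotted on small-molecule microarray slides; score combines spot fluorescence intensity with signal-to-noise across triplicate slides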
# Sequence of Torsin-1A (Homo sapiens) (O14656 whole entry, looked up): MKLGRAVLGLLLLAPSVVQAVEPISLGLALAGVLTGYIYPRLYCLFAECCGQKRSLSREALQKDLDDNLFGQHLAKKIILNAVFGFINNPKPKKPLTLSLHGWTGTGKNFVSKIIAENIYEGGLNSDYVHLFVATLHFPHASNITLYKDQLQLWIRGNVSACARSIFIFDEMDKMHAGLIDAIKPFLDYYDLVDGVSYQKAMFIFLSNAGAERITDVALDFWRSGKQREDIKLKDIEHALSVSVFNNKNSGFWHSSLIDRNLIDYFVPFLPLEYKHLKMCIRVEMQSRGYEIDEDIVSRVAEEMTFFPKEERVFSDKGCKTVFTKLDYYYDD
# Sequence of Fibroblast growth factor 2 (Homo sapiens) (P09038 whole entry, looked up): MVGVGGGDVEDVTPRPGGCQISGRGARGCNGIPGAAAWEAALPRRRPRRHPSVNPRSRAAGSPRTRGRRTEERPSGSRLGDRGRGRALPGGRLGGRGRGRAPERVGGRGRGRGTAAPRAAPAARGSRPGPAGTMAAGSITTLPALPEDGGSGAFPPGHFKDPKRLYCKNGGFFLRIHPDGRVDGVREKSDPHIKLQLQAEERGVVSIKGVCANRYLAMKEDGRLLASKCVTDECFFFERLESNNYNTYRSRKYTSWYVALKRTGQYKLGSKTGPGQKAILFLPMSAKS
# Sequence of Streptavidin (Streptomyces avidinii) (P22629 whole entry, looked up): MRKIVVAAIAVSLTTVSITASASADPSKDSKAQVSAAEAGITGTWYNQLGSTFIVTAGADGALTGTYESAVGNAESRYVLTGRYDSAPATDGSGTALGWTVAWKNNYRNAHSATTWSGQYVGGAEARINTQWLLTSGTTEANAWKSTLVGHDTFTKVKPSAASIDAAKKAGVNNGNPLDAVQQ
# Sequence of Luciferin 4-monooxygenase (Photinus pyralis) (P08659 whole entry, looked up): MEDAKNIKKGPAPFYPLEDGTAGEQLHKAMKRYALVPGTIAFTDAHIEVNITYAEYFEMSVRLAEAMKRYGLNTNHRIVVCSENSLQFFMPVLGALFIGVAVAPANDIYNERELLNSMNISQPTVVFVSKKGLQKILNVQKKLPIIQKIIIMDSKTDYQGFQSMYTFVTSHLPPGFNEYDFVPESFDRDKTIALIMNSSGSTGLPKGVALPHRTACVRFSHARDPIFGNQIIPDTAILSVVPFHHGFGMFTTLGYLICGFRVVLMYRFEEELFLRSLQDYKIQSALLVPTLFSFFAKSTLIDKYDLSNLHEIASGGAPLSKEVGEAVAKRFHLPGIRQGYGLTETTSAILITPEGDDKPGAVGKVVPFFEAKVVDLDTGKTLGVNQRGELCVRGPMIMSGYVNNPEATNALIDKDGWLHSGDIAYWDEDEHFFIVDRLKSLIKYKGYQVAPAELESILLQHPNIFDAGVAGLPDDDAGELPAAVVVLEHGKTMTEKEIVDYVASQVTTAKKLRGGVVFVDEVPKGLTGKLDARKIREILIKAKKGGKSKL
# Sequence of Follistatin (Homo sapiens) (P19883 whole entry, looked up): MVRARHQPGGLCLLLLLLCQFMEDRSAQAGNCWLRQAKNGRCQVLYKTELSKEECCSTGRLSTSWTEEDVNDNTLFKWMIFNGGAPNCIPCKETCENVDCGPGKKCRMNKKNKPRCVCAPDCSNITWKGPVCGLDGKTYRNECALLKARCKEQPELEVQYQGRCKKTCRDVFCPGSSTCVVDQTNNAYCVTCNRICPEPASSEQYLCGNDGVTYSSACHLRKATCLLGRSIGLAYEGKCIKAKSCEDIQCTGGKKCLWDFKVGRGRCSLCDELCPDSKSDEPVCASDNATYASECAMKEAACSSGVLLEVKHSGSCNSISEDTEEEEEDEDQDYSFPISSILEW
# Sequence of Focal adhesion kinase 1 (Homo sapiens) (Q05397 whole entry, looked up): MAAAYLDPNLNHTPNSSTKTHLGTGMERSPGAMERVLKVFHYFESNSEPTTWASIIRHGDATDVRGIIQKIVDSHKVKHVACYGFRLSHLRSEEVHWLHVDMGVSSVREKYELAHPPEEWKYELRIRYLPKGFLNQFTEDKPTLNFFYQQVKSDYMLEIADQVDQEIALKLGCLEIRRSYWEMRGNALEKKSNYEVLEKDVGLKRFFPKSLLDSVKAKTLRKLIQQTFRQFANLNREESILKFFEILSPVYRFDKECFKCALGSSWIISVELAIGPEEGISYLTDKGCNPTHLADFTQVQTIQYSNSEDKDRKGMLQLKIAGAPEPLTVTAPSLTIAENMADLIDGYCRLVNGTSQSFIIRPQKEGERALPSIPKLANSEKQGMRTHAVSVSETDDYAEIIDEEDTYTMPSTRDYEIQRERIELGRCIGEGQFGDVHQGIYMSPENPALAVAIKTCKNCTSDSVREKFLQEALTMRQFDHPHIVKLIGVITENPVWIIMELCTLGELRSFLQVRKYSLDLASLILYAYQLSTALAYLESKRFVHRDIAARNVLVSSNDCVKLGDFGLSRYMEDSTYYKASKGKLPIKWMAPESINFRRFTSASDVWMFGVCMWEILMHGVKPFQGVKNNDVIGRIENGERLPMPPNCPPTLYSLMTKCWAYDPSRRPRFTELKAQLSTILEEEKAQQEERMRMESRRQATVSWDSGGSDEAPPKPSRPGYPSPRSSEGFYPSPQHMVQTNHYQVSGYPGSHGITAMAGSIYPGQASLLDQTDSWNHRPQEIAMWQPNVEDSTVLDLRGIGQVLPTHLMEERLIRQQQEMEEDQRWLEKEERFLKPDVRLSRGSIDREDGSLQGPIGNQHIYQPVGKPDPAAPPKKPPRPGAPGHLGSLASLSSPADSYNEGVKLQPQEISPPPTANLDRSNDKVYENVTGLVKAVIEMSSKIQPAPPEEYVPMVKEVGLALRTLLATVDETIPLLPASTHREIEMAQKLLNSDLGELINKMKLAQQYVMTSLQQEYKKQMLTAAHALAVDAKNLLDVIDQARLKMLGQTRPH
Structure (SMILES),composite z-score [1],composite z-score [2],composite z-score [3],composite z-score [4],composite z-score [5],composite z-score [6],z-score [7],composite z-score (Lefty1),composite z-score [8],z-score [9],composite z-score [10],z-score [11],z-score [12],z-score [13],z-score [14],composite z-score [15],composite z-score [16],composite z-score (Torsin-1A (Homo sapiens) [17]),composite z-score (Torsin-1A (Homo sapiens) [18]),composite z-score [19]
C=C(COC)/C(=C/C[C@@H](OC(=O)c1ccncc1)c1cccc(OCCO)c1)c1cc(C(=O)OC)ccc1OC,0.0301,0.942,-0.0044,0.199,1.42,2,1.28,1.63,0.181,-1.11 (inactive),0.996,-8.13 (active),-0.0417 (inactive),23.7 (active),-0.376 (inactive),-0.0673,0.709,2.64,1.49,2.11
CC(C)CCC[C@@H](C)[C@H]1CC[C@@]2(C)C3=C(CC[C@]12C)[C@@]1(C)CC[C@H](OC(=O)C(C)(C)C)C(C)(C)C1CC3 (stereo not given in full),0.43,0.586,0.0226,0.551,0.828,0.232,0.4,0.543,0.0969,0.159 (inactive),0.228,-2.46 (inactive),-0.738 (inactive),0.12 (inactive),-1.2 (inactive),0.122,-0.186,0.89,0.31,0.836
COC(=O)[C@@]1(Cc2ccc(OC)cc2)[C@H]2c3cc(C(=O)N(C)C)n(Cc4cc(C)n(C)n4)c3C[C@H]2CN1C(=O)c1ccccc1,1.08,1.29,0.405,-0.842,-0.396,-0.233,-1.14,-0.0189,0.262,1.01 (inactive),0.982,-0.753 (inactive),0.329 (inactive),0.19 (inactive),2.65 (inactive),0.462,0.229,0.638,0.67,-0.797
CC(C)N1CC=CC23O[C@@H]4C=CCOC(=O)[C@@H]4[C@H]2C(=O)N(CCCCCCO)[C@@H]3C1=O (stereo not given in full),-0.249,-0.407,-0.181,-1.66,-0.663,-1.19,-0.525,-0.0359,0.666,0.287 (inactive),-0.301,-0.0015 (inactive),-0.839 (inactive),-0.627 (inactive),-0.421 (inactive),-0.665,-0.097,-2.54,-0.976,1.08
O=C(O)[C@@]1(Cc2ccccc2)COC(c2ccc(OCCCO)cc2)=N1,-0.951,-0.915,-0.375,-2.33,0.24,-0.33,0.315,-1.18,-0.723,-3.65 (inactive),0.0416,0.621 (inactive),0.498 (inactive),-0.277 (inactive),0.0685 (inactive),-0.345,-0.252,-0.162,1.52,-0.555
COC(=O)[C@@]1(Cc2ccc(F)cc2)[C@H]2c3cc(C(=O)N4CCCC4)n(Cc4ccccc4)c3C[C@H]2CN1C(=O)c1ccccc1,1.66,0.923,1.08,0.805,0.724,-0.481,-1.23,-0.0042,0.768,2.22 (inactive),0.379,-3.69 (inactive),0.195 (inactive),-0.368 (inactive),0.339 (inactive),1.38,-0.0413,0.0257,0.72,-0.447
C[C@H]1ON(c2ccccc2)[C@@H](c2ccccc2)[C@@H]1C(=O)N1C(=O)OC[C@@H]1c1ccccc1,0.143,0.718,0.784,0.894,1.12,0.986,-0.21,0.5,0.014,0.422 (inactive),-0.0367,-0.133 (inactive),0.0377 (inactive),-0.323 (inactive),-0.251 (inactive),0.116,-0.0403,0.151,0.201,0.657
CC(C)[Si](C#C[Si](C(C)C)(C(C)C)C(C)C)(O[C@H](C)c1cn(Cc2cccc(Cl)c2)nn1)C(C)C,0.604,1.11,0.586,0.715,0.396,0.67,2.01,0.714,1.17,-1.11 (inactive),-0.0078,-0.219 (inactive),-1.25 (inactive),-0.71 (inactive),-0.399 (inactive),0.534,-0.101,0.781,0.262,0.632
COc1ccc([Si](C)(C)[C@@H]2[C@@H](CC(=O)N(CCO)Cc3ccccc3)O[C@]3(C(=O)N(Cc4ccc(N5CCOC5=O)cc4)c4ccccc43)[C@H]2C)cc1,1.56,0.595,0.294,0.631,1.17,1.05,-0.147,1.48,0.415,-0.356 (inactive),0.0838,-5.01 (inactive),0.0675 (inactive),7.59 (inactive),0.331 (inactive),0.601,0.027,0.436,0.0783,1.95
